Laboratory results taken from PubChem BioAssay (EPA / NIEHS).
Several values for one entry are separate records, joined by “and”; a condition that tells them apart may be missing. Equal entries are not always repeated. Results filed as inconclusive are left out. Activity calls are given as the source filed them. Rule for the calls, unless noted: active = hit-call score of the fitted dose curve at least 0.9, where 1 is the maximum; inconclusive = response in the unintended direction; inactive = score below 0.9.

Legend:
[1] = target: human CYP1A2, CYP1A2 (gene 1544) (UniProt P05177); assay: NVS_ADME_hCYP1A2: NovaScreen (NVS) CYP450-related Enzyme Activity (ADME) Assay for human CYP1A2 (AID 2283102);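 for AC50: potency for inhibition since loss of fluorescence marks reduced CYP1A2 activity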
Sequence of human CYP1A2, CYP1A2 (gene 1544) (P05177 whole entry, looked up): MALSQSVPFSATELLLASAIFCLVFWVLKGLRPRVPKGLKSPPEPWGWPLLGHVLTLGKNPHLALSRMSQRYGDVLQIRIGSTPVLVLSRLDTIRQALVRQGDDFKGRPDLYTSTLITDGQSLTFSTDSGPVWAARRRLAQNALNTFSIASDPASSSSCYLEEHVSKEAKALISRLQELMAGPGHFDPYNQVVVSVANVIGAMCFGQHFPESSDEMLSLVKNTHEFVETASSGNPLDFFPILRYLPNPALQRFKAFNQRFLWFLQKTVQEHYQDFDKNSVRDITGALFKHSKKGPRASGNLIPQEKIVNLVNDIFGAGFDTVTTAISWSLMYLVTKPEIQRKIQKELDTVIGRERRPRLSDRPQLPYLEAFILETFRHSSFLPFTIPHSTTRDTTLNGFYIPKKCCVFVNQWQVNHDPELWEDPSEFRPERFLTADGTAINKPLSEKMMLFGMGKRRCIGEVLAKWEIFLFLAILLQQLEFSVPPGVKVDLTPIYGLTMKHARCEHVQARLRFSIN
In short: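 rec. hCYP1A2 (insect cells), cell-free; fluorogenic substrate; 0.5 h; FI read. Baseline = acetonitrile; signal loss = inhibition. 10 uM duplicate primary → conc. series for actives.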

[2] = target: Cytochrome P450 2C19 (Homo sapiens) (UniProt P33261); assay: NVS_ADME_hCYP2C19: NovaScreen (NVS) CYP450-related Enzyme Activity (ADME) Assay for human CYP2C19 (AID 2283113);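 for AC50: potency for inhibition seen as loss of fluorescent signal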
In short: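 Fluorescence intensity was measured 1 hour after chemicals were added to insect-cell-derived recombinant CYP2C19 with fluorogenic substrate. Decreased signal versus acetonitrile control was taken as reduced enzyme activity; initial testing used 10 uM in duplicate.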

[3] = target: human CYP2B6, CYP2B6 (gene 1555) (UniProt P20813); assay: NVS_ADME_hCYP2B6: NovaScreen (NVS) CYP450-related Enzyme Activity (ADME) Assay for human CYP2B6 (AID 2283101)
Sequence of human CYP2B6, CYP2B6 (gene 1555) (P20813 whole entry, looked up): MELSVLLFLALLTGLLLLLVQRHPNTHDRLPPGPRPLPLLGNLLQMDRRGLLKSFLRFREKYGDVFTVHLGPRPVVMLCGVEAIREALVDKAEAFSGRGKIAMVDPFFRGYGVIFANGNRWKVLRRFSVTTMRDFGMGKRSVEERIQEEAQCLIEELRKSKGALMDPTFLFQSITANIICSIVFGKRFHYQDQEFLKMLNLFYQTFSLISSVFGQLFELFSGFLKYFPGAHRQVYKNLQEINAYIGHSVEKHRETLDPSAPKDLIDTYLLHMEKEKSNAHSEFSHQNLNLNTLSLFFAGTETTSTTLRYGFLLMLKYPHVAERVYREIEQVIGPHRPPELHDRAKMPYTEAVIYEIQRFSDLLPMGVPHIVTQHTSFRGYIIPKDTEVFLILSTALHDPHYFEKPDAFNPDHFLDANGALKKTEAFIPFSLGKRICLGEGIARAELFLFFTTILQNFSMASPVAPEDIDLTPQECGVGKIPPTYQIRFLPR
In short: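 Compounds were first screened in duplicate at 10 uM against recombinant enzyme, with the fluorescent product measured after 1 hour. Active compounds were retested over a concentration series. Loss of fluorescence versus acetonitrile control was scored as reduced enzyme activity.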

[4] = target: human CYP2C8, CYP2C8 (gene 1558) (UniProt P10632); assay: NVS_ADME_hCYP2C8: NovaScreen (NVS) CYP450-related Enzyme Activity (ADME) Assay for human CYP2C8 (AID 2283104; active = hit-call score of the fitted dose curve at least 0.9, where 1 is the maximum; inactive = score below 0.9)
Sequence of human CYP2C8, CYP2C8 (gene 1558) (P10632 whole entry, looked up): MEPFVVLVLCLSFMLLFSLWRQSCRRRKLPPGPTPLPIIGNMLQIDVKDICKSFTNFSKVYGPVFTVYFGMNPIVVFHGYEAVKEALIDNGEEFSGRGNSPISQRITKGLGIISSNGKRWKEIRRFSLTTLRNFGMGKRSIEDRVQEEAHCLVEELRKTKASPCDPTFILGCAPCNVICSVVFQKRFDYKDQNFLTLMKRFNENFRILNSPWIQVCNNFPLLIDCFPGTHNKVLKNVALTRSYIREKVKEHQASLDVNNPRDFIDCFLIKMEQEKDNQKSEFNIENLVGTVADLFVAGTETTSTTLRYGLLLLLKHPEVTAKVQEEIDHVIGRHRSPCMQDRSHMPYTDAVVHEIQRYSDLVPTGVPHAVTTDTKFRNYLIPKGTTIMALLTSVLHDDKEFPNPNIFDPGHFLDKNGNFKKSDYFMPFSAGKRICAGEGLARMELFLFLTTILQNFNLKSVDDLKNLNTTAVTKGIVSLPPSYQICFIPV
In short: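 Fluorescence readout of substrate turnover by recombinant CYP2C8 after 0.5 h, baseline acetonitrile. Single-concentration duplicate screen at 10 uM preceded singleton concentration series (max 20 uM) for compounds passing the inhibition threshold.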

[5] = target: Cytochrome P450 3A4 (Homo sapiens) (UniProt P08684); assay: NVS_ADME_hCYP3A4: NovaScreen (NVS) CYP450-related Enzyme Activity (ADME) Assay for human CYP3A4 (AID 2283110)
Sequence of Cytochrome P450 3A4 (Homo sapiens) (P08684 whole entry, looked up): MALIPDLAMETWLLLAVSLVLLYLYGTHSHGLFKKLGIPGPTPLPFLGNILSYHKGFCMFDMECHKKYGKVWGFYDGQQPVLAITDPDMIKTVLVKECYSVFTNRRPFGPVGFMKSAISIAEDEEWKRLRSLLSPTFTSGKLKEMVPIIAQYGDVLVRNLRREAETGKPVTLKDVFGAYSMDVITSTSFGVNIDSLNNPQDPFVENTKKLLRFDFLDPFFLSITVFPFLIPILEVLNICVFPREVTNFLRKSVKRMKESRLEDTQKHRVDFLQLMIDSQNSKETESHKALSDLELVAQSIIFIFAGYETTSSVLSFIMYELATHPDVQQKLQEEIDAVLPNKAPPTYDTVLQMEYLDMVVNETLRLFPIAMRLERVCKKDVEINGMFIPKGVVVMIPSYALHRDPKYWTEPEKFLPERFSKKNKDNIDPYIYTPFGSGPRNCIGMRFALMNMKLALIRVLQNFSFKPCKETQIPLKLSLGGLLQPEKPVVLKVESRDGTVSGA
In short: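 Compounds screened in duplicate at 10 uM, with follow-up concentration-response for actives, against insect-cell-expressed recombinant enzyme. Activity read by fluorescence 0.33 h after dosing; loss of signal versus acetonitrile control indicates inhibition.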

[6] = target: human CYP2J2, CYP2J2 (gene 1573) (UniProt P51589); assay: NVS_ADME_hCYP2J2: NovaScreen (NVS) CYP450-related Enzyme Activity (ADME) Assay for human CYP2J2 (AID 2283106)
Sequence of human CYP2J2, CYP2J2 (gene 1573) (P51589 whole entry, looked up): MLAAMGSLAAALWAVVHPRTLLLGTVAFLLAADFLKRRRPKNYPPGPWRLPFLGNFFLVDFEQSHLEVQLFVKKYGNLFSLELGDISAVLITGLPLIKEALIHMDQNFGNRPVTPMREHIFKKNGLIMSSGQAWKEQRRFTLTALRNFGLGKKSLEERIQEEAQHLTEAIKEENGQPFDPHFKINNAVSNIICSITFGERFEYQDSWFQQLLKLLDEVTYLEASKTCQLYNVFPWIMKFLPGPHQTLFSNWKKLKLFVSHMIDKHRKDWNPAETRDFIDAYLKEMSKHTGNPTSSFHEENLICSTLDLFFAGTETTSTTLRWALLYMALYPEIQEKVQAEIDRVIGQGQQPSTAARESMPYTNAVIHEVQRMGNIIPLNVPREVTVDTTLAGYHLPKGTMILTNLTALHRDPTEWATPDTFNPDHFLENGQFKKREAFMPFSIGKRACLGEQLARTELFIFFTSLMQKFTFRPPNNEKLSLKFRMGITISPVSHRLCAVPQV
Procedure: (§1) NVS_ADME_hCYP2J2 is a biochemical, single-readout assay that uses extracted gene-proteins in a cell-free assay. Measurements were taken 1 hour after chemical dosing in a 96-well plate.NVS_ADME_hCYP2J2 is one of one assay component(s) measured or calculated from the NVS_ADME_hCYP2J2 assay. It is designed to make measurements of enzyme activity, a form of enzyme reporter, as detected with fluorescence intensity signals by Fluorescence technology.Data from the assay component NVS_ADME_hCYP2J2 was analyzed into 1 assay endpoint. This assay endpoint, NVS_ADME_hCYP2J2, was analyzed in the positive analysis fitting direction relative to Acetonitrile as the negative control and baseline of activity. Using a type of enzyme reporter, loss-of-signal activity can be used to understand changes in the enzymatic activity as they relate to the gene CYP2J2. Furthermore, this assay endpoint can be referred to as a primary readout, because this assay has produced multiple assay endpoints where this one serves a enzymatic activity function. To generalize the intended target to other relatable targets, this assay endpoint is annotated to the cyp intended target family, where the subfamily is xenobiotic metabolism.
(§2) Binding assays used specific radioligands (tritiated, iodinated) with non-radioactive competitive displacement ligands in agonist or antagonist protocols (as indicated) and various reference compounds and inhibitors to titrate specific binding to receptors and transporters. Most enzyme assays (CYPs, kinases, phosphatases, proteases, HDACs) used recombinant protein and specific substrates (fluorescence mostly, some colorimetric and radioactive) and inhibitors, followed by a biochemical separation of substrate and product. All assays for the biochemical HTS were initially run in duplicate at a single concentration (10 uM for CYP450 assays and 25 uM for all others). Assay-chemical combinations meeting a pre-defined threshold (e.g., 30% inhibition and other criteria defined below) were then run in singleton concentration-response format with maximum concentration of 20 uM for CYPs and 50 uM for all others. Each assay was run with positive and negative controls, and concurrent controls on every plate. The follow-up (secondary) screen tested active chemical-pairs in concentration series, as well as a few additional assays not tested in the primary screen, some selected negative inactives, and several cases re-run in the concentration series for confirmatory purposes.

[7] = target: human CYP2D6, CYP2D6 (gene 1565) (UniProt P10635); assay: NVS_ADME_hCYP2D6: NovaScreen (NVS) CYP450-related Enzyme Activity (ADME) Assay for human CYP2D6 (AID 2283107)
Sequence of human CYP2D6, CYP2D6 (gene 1565) (P10635 whole entry, looked up): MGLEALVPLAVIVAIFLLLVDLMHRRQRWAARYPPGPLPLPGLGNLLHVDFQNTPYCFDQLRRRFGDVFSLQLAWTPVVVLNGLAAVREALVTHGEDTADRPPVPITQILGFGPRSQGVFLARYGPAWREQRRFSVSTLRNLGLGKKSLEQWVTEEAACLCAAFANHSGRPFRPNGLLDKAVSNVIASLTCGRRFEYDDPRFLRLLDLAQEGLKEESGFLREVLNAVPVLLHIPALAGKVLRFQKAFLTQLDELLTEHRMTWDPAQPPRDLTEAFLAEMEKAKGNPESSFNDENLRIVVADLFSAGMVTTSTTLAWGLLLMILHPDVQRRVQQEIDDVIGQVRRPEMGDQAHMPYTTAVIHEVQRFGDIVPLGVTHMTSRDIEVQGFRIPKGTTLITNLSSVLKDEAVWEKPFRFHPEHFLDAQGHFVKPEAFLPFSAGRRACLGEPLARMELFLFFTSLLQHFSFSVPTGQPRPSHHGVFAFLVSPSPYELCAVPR
In short: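 Insect-cell recombinant enzyme + fluorogenic substrate, cell-free; 1 h incubation; fluorescence intensity readout. Acetonitrile = neg. ctrl/baseline. Single-point 10 uM, duplicate; follow-up concentration series.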

[8] = target: human CYP4F12, CYP4F12 (gene 66002) (UniProt Q9HCS2); assay: NVS_ADME_hCYP4F12: NovaScreen (NVS) CYP450-related Enzyme Activity (ADME) Assay for human CYP4F12 (AID 2283111)
Sequence of human CYP4F12, CYP4F12 (gene 66002) (Q9HCS2 whole entry, looked up): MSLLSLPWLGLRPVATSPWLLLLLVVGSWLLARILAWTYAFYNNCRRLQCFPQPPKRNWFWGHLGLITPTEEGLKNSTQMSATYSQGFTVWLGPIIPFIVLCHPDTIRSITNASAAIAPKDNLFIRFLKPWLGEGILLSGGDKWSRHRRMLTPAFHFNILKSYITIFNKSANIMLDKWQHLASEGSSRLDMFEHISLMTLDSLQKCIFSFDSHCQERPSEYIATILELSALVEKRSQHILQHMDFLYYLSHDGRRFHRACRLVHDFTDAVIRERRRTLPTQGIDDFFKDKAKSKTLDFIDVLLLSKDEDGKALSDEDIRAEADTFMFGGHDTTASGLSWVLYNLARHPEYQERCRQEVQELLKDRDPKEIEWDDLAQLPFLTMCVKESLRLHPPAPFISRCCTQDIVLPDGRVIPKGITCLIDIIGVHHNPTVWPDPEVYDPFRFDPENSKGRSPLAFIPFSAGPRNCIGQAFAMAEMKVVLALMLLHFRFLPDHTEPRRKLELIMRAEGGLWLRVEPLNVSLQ
In short: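 Recombinant enzyme with a fluorescent substrate, signal read at 0.5 h post-dose; activity loss analysed relative to acetonitrile. Compounds first run in duplicate at 10 uM, with follow-up concentration-response testing of actives.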

[9] = target: rat CYP2A2, Cyp2a2 (gene 24895) (UniProt P15149); assay: NVS_ADME_rCYP2A2: NovaScreen (NVS) CYP450-related Enzyme Activity (ADME) Assay for rat CYP2A2 (AID 2283116)
Sequence of rat CYP2A2, Cyp2a2 (gene 24895) (P15149 whole entry, looked up): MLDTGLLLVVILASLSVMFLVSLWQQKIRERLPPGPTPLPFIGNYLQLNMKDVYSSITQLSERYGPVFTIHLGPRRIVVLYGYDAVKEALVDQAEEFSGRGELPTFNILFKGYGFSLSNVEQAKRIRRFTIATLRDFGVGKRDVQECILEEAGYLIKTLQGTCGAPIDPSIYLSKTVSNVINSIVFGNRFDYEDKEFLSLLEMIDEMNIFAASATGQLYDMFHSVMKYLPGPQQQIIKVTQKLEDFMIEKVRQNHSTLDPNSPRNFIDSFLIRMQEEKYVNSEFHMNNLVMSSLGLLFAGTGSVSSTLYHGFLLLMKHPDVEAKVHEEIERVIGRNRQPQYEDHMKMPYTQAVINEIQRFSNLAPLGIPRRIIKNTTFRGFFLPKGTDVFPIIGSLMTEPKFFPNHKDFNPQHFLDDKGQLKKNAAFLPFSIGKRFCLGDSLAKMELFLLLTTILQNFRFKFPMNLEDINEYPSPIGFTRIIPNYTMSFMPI
In short: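 Compounds first tested in duplicate at 10 uM, then in singleton concentration series up to 20 uM when over threshold. Activity of the recombinant enzyme read by fluorescence at 0.2 h, normalised to acetonitrile vehicle.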

[10] = target: rat CYP1A2, Cyp1a2 (gene 24297) (UniProt P04799); assay: NVS_ADME_rCYP1A2: NovaScreen (NVS) CYP450-related Enzyme Activity (ADME) Assay for rat CYP1A2 (AID 2283115)
Sequence of rat CYP1A2, Cyp1a2 (gene 24297) (P04799 whole entry, looked up): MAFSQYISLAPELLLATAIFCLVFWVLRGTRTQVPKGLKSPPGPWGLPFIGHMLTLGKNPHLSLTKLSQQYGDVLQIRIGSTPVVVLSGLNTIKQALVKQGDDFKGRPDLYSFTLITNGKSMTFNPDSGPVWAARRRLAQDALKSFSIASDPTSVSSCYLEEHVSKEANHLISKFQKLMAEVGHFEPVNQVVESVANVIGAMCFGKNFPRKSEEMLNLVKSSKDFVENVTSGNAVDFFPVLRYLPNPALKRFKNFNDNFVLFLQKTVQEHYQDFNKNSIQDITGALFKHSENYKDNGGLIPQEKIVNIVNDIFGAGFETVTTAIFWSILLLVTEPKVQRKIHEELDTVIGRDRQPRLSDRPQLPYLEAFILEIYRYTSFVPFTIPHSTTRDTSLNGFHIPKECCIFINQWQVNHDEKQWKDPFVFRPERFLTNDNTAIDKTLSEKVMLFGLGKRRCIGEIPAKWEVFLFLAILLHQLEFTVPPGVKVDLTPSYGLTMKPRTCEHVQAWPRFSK
Procedure: as §1, with “NVS_ADME_rCYP1A2” for “NVS_ADME_hCYP2J2”, “plate.NVS_ADME_rCYP1A2” for “plate.NVS_ADME_hCYP2J2”, “NVS_ADME_rCYP1A2,” for “NVS_ADME_hCYP2J2,”, “Cyp1a2.” for “CYP2J2.”
as §2, with “Assay-chemical combinations meeting a pre-defined threshold (e.g., 30% inhibition and other criteria defined below) were then run in singleton concentration-response format with maximum concentration of 20 uM for CYPs and 50 uM for all others.” left out

CCOC(=O)C(Cl)Cc1cc(-n2nc(C)n(C(F)F)c2=O)c(F)cc1Cl (configuration not stated)
outcome [1]: inactive
AC50 [2]: 10 µM (active)

CCCN(CCC)c1c([N+](=O)[O-])cc(S(N)(=O)=O)cc1[N+](=O)[O-]
outcome [3]: inactive
AC50 [4]: 4890 nM (active)
outcome [5]: inactive
AC50 [2]: 1.34 µM (active) [middle of 4 runs]

O=C(O)c1nc(Cl)ccc1Cl
outcome [5]: inactive
outcome [2]: inactive

CS/C(C)=N/OC(=O)N(C)SN(C)C(=O)O/N=C(\C)SC
AC50 [6]: 2790 nM (active)
AC50 [7]: 934 nM (active)
outcome [8]: inactive
AC50 [2]: 3.43 µM (active)

CC1COC(Cn2cncn2)(c2ccc(Oc3ccc(Cl)cc3)cc2Cl)O1 (configuration not stated)
AC50 [3]: 1.71 µM (active)
AC50 [4]: 2740 nM (active)
AC50 [6]: 438 nM (active)
AC50 [2]: 0.0258 µM (active)
AC50 [9]: 127 nM (active)

CCNc1nc(Cl)nc(NCC)n1
AC50 [6]: 200 nM (active)

CCNc1nc(Cl)nc(NC(C)C)n1
AC50 [1]: 14.8 µM (active) and 9.2 µM (active)
AC50 [2]: 10 µM (active)
outcome [9]: inactive

CN(C)C(=S)SSC(=S)N(C)C
AC50 [6]: 6560 nM (active)
AC50 [7]: 2150 nM (active)
outcome [5]: inactive
AC50 [2]: 0.78 µM (active)
outcome [10]: inactive

COP(=S)(OC)Oc1nc(Cl)c(Cl)cc1Cl
outcome [1]: inactive
AC50 [2]: 10 µM (active)
outcome [10]: inactive

COC(=O)C(C)Oc1ccc(Oc2ccc(Cl)cc2Cl)cc1 (configuration not stated)
AC50 [2]: 10 µM (active) and 14.1 µM (active) and 7.91 µM (active)

N#CC(CCc1ccc(Cl)cc1)(Cn1cncn1)c1ccccc1 (configuration not stated)
AC50 [3]: 0.429 µM (active)
AC50 [5]: 4350 nM (active)
AC50 [2]: 0.191 µM (active)
AC50 [9]: 20 nM (active)

Fc1ccc(Oc2ccnc3cc(Cl)cc(Cl)c23)cc1
AC50 [1]: 7.42 µM (active)
outcome [2]: inactive

CCCCOC(=O)c1ccccc1C(=O)OCCCC
AC50 [1]: 7.03 µM (active) and 7.88 µM (active)
outcome [4]: inactive
AC50 [2]: 6.73 µM (active) and 7.37 µM (active)
outcome [9]: inactive

CCCCNC(=O)OCC#CI
AC50 [2]: 1.81 µM (active) and 2.46 µM (active)
AC50 [9]: 5.3 µM (active) and 5.4 µM (active)

CCCCC(CC)COC(=O)c1ccccc1C(=O)OCC(CC)CCCC (configuration not stated)
outcome [2]: inactive

COC(=O)N(OC)c1ccccc1COc1ccn(-c2ccc(Cl)cc2)n1
AC50 [1]: 0.912 µM (active)
outcome [4]: inactive
AC50 [2]: 0.72 µM (active)

N#Cc1nn(-c2c(Cl)cc(C(F)(F)F)cc2Cl)c(N)c1S(=O)C(F)(F)F (configuration not stated)
AC50 [2]: 0.751 µM (active)

O=C(Nc1ccccc1)Nc1ccnc(Cl)c1
AC50 [6]: 2150 nM (active)
outcome [10]: inactive

C=CCC1=C(C)C(OC(=O)C2C(C=C(C)C)C2(C)C)CC1=O (configuration not stated)
outcome [3]: inactive
outcome [5]: inactive

CCc1nn(C)c(C(=O)NCc2ccc(C(C)(C)C)cc2)c1Cl
outcome [4]: inactive

CC(C)Oc1cc(-n2nc(C(C)(C)C)oc2=O)c(Cl)cc1Cl
AC50 [1]: 6.42 µM (active)
outcome [2]: inactive

C#CCOS(=O)OC1CCCCC1Oc1ccc(C(C)(C)C)cc1 (configuration not stated)
outcome [1]: inactive
outcome [5]: inactive
AC50 [2]: 14.3 µM (active)

C=CC1(C)OC(=O)N(c2cc(Cl)cc(Cl)c2)C1=O (configuration not stated)
AC50 [3]: 6.73 µM (active) and 5.83 µM (active)
outcome [1]: inactive
outcome [5]: inactive
AC50 [2]: 5.01 µM (active) and 10 µM (active) and 1.87 µM (active)

CCON=C(CC)C1=C(O)CC(c2c(C)cc(C)cc2C)CC1=O (configuration not stated)
AC50 [2]: 3.37 µM (active)

C=CCC1=C(C)[C@@H](OC(=O)[C@@H]2[C@@H](C=C(C)C)C2(C)C)CC1=O
AC50 [7]: 10000 nM (active)
AC50 [2]: 6.39 µM (active)

CCOP(=S)(OCC)SCn1c(=O)oc2cc(Cl)ccc21
AC50 [3]: 1.25 µM (active)
AC50 [1]: 2 µM (active)
outcome [6]: inactive
AC50 [7]: 2800 nM (active)
AC50 [2]: 0.215 µM (active)
outcome [10]: inactive
AC50 [9]: 10000 nM (active)

CCCC1COC(Cn2cncn2)(c2ccc(Cl)cc2Cl)O1 (configuration not stated)
AC50 [3]: 2.78 µM (active)
outcome [6]: inactive
AC50 [7]: 13900 nM (active)
AC50 [2]: 0.721 µM (active)
AC50 [9]: 106 nM (active) and 102 nM (active)

CNC(=S)S
outcome [1]: inactive
AC50 [2]: 7.58 µM (active)

CCOC(=O)CC(SP(=S)(OC)OC)C(=O)OCC (configuration not stated)
AC50 [3]: 0.899 µM (active)
AC50 [1]: 0.837 µM (active)
outcome [4]: inactive
AC50 [6]: 369 nM (active)
AC50 [7]: 4680 nM (active)
AC50 [2]: 0.032 µM (active)
AC50 [9]: 2590 nM (active)

CO/C=C(/C(=O)OC)c1ccccc1Oc1cc(Oc2ccccc2C#N)ncn1
outcome [5]: inactive

N#Cc1cc(Br)c(O)c(Br)c1
outcome [7]: inactive

CON(C)C(=O)Nc1ccc(Cl)c(Cl)c1
outcome [10]: inactive

Oc1ccccc1-c1ccccc1
outcome [9]: inactive

Cc1ccc(-c2c(Cl)nc(C#N)n2S(=O)(=O)N(C)C)cc1
AC50 [1]: 5.8 µM (active)
AC50 [4]: 3900 nM (active)
AC50 [2]: 7.38 µM (active)
outcome [10]: inactive

COc1ccc(C(c2ccc(OC)cc2)C(Cl)(Cl)Cl)cc1
outcome [4]: inactive
outcome [5]: inactive
outcome [8]: inactive
AC50 [2]: 7 µM (active)
outcome [9]: inactive

CC1=C(C(=O)Nc2ccccc2)SCCO1
AC50 [1]: 6.47 µM (active)
outcome [10]: inactive

COc1nc(C)nc(NC(=O)NS(=O)(=O)c2ccccc2Cl)n1
outcome [7]: inactive

OC(c1ccc(Cl)cc1)(c1cncnc1)c1ccccc1Cl (configuration not stated)
AC50 [3]: 5.75 µM (active)
AC50 [4]: 10000 nM (active)
AC50 [6]: 2260 nM (active)
AC50 [5]: 3870 nM (active)
AC50 [2]: 0.136 µM (active)
AC50 [9]: 53.4 nM (active)
